SW480 rereplic = A quantitative high throughput screen for small molecules that induce DNA re-replication in SW480 colon adenocarcinoma cells; SW480 DNA re-replication, Hoechst DNA content imaging, 48 h; 340,000 tested, 1.8% active; AID 624297, 2012; Potency, µM (doses to about 46.1 µM), usual class: activators; also: nearly all actives have a fitted effect of over 55% in size
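SW480 cells exposed to compounds for 48 hr at 37 C, 5% CO2, then Hoechst-stained 40 min. Nuclear DNA content imaged by fluorescence scanning (405 nm excitation, 500-530 nm emission); re-replication scored as increased high-intensity nuclei.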
Giardia killer = Small Molecules that selectively kill Giardia lamblia: qHTS | Giardia lamblia trophozoite viability | activity change, % at 7.66 µM, hits read low | 340,000 tested, 0.15% active | AID 540267, 2011; in the data active = activity change below about -80%; inconclusive = between about -30% and that limit;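 also: parasites exposed to compound for two days anaerobically before the ATP read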
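Giardia trophozoites, 100 cells per well, were exposed to compounds for 48 hrs at 37 deg C under anaerobic conditions; viability was then read as ATP content by bioluminescence after 15-30 min at room temperature.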
Chronic BCR inh = qHTS Assay to Find Inhibitors of Chronic Active B-Cell Receptor Signaling. 340,000 tested, 0.05% active. Potency, µM (titrated, usually from 46.1 µM), usual class: inhibitors. AID 493014, 2011. ABC-DLBCL IkBa-CBG/CBR reporter, luminescence ratio, 4 h; active = well fitted inhibition curve with a large enough effect in the signal ratio, with a control signal flat, not every such curve was filed as active; inconclusive = small, poorly fitted or top-dose-only effect, or effect the other way, or a change in a side signal; the % refers to the signal ratio
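TMD8 ABC-DLBCL cells carrying doxycycline-inducible green luciferase fused to IkappaBalpha plus unfused red luciferase were exposed to compounds (up to 46 uM) for 4 hrs at 37C. Activity came from the overlap-corrected green/red luminescence ratio.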
RORgamma inh = qHTS for inhibitors of ROR gamma transcriptional activity; Potency, µM (top dose mostly 53.6 µM), hits mostly inhibitors; 310,000 tested, 5.4% active; AID 2551, 2010; Drosophila S2 Gal4-RORgamma UAS-luciferase reporter, 20 h; also: nearly all actives have a fitted effect of over 60% in size
Target sequence (P51450 whole entry, looked up, the tested form may be a part): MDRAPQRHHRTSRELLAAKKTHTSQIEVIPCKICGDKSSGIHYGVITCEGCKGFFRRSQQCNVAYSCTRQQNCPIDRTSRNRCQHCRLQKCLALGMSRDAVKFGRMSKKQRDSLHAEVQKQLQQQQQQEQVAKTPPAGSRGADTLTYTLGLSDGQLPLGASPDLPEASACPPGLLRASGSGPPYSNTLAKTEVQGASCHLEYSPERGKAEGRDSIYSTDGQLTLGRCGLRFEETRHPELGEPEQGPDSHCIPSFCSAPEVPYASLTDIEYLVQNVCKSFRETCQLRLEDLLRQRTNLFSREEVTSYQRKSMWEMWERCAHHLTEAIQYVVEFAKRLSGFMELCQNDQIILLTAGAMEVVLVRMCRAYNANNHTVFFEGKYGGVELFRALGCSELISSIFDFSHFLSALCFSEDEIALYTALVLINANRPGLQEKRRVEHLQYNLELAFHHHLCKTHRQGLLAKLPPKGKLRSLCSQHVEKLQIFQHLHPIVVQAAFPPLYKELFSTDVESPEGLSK
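Compounds are pin-transferred onto Drosophila Schneider cells expressing a copper-inducible Gal4–ROR gamma transactivation domain fusion. After 1 hr, copper sulfate is added to 700 uM final; luciferase is read 20 hr later.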
VP16 counter = VP16 counterscreen qHTS for inhibitors of ROR gamma transcriptional activity | Drosophila S2 Gal4-VP16 UAS-luciferase, luminescence, 20 h | Potency, µM (doses to about 53.6 µM), most hits filed as inhibitors | 310,000 tested, 3.5% active;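 also: Gal4-VP16 expression switched on by copper sulfate through the metallothionein promoter; nearly all actives have a fitted effect of over 50% in size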
MCF10A rereplic = A quantitative high throughput screen for small molecules that induce DNA re-replication in MCF 10a normal breast cells. MCF 10A DNA re-replication, Hoechst nuclear intensity, 48 h. Potency, µM (series often up to 46.1 µM), usual class: activators. 350,000 tested, 2.9% active; also: nearly all actives have a fitted effect of over 50% in size
Of the large screens only hits and unclear results are named; the others gave an inactive call; ! = not confirmed by another sample. Compounds with a hit are over-represented: about 8.3% of the library has one in this group of screens. Unless noted, calls follow the shape of the dose curve; as a rule, active = well fitted curve in the direction sought with a large enough effect; inconclusive = small, poorly fitted or top-dose-only effect, or another doubt; inactive = no such curve, though single readings can be large; an effect the other way counts as inactive or inconclusive.

C=CCn1c(=NC(=O)C2COc3ccccc3O2)sc2cccc(OC)c21 (configuration not stated)	none
ClCc1nc2ccccc2n1Cc1ccccc1	none
Cc1c(Cl)cccc1NC(=S)NCCc1ccc(C(F)(F)F)cc1	RORgamma inh 2.5µM, VP16 counter inconclusive, MCF10A rereplic inconclusive
NS(=O)(=O)c1ccc(NC(=S)NC2CCCCCC2)cc1	Chronic BCR inh inconclusive
COC(=O)c1cccc(Nc2c3c(nc4ccccc24)CCC3)c1	SW480 rereplic inconclusive, MCF10A rereplic inconclusive
CC(=O)N1N=C2c3ccccc3CCC2C1c1cccs1 (configuration not stated)	none
CSc1ccc(NC(=O)NCc2cccnc2)cc1	none
Cn1c(CSCc2ccc(Cl)cc2Cl)n[nH]c1=S	RORgamma inh 0.79µM, VP16 counter 6.3µM
CC(C)C(=O)NC(=S)Nc1ccccn1	RORgamma inh 13µM, VP16 counter inconclusive
O=C(N/N=C/C(Br)=C\c1ccccc1)c1ccc2nc[nH]c2c1	SW480 rereplic inconclusive, Chronic BCR inh inconclusive, RORgamma inh 14.1µM, VP16 counter 7.94µM, MCF10A rereplic 23.1µM
S=C(NCCCCNC(=S)NCc1ccccc1)NCc1ccccc1	RORgamma inh inconclusive, MCF10A rereplic inconclusive
O=[N+]([O-])c1ccc(O)c2ncccc12	SW480 rereplic 7.3µM, Chronic BCR inh inconclusive, RORgamma inh 0.28µM, VP16 counter 0.56µM, MCF10A rereplic 15µM!
Cc1cc(N/N=C/c2ccc(O)cc2O)nc(-n2nc(C)cc2C)n1	SW480 rereplic inconclusive, RORgamma inh 1µM, VP16 counter 0.71µM, MCF10A rereplic 5.2µM
COc1ccc(O)c(-c2cc(-c3ccc(F)cc3)n[nH]2)c1	RORgamma inh 13µM, VP16 counter inconclusive, MCF10A rereplic inconclusive
COc1ccccc1CNC(=S)NC1CCCC1	RORgamma inh 5.6µM, VP16 counter 7.1µM
COc1ccc(NC(=S)NC2CCCC2)c(OC)c1	Chronic BCR inh inconclusive, RORgamma inh 6.3µM, VP16 counter inconclusive
Cc1csc(NC(=O)CSc2nc3nc(C)cc(C)n3n2)n1	none (no result: RORgamma inh, VP16 counter)
CS(=O)(=O)c1ccc2nc(NC(=O)CCS(=O)(=O)c3ccccc3)sc2c1	SW480 rereplic 3.7µM, RORgamma inh 18µM, VP16 counter inconclusive, MCF10A rereplic 3.3µM
CCOC(=O)c1ncc2[nH]c3cccc(OC(C)C)c3c2c1C	RORgamma inh 18µM, VP16 counter inconclusive (no result: SW480 rereplic, Giardia killer, Chronic BCR inh, MCF10A rereplic)
Cc1cc(C)c2nc(N3CCCN(C(=O)c4ccco4)CC3)c(C#N)cc2c1	RORgamma inh inconclusive, VP16 counter inconclusive, MCF10A rereplic inconclusive
Cc1ccc(S(=O)(=O)N2CCN(C(=O)c3cccs3)CC2)c(C)c1	SW480 rereplic 4.11µM
O=c1c2cc(Br)ccc2nc2n1CCCCC2	none
CCNC(=S)N/N=C/c1sc(N2CCCCC2)nc1-c1cccs1	SW480 rereplic inconclusive, Chronic BCR inh inconclusive, RORgamma inh inconclusive, VP16 counter 18µM, MCF10A rereplic inconclusive
COc1ccc(C(=O)/C=C/C(=O)N(CC(=O)NC2CCCCC2)Cc2ccc(F)cc2)c(O)c1	SW480 rereplic inconclusive, Chronic BCR inh inconclusive, VP16 counter 7.1µM, MCF10A rereplic inconclusive
COc1ccc(Cl)cc1C(=O)n1cnc2ccccc21	none
COCn1c(-c2ccc(OC)cc2)nc2ccccc21	RORgamma inh inconclusive
COC(=O)Nc1nc2c(s1)CCCC2	RORgamma inh inconclusive
